# Compound activity: PubChem BioAssay, National Center for Advancing Translational Sciences (NCATS)
# An excerpt weighted towards active compounds, which were near 12% of everything screened.
# JMJD2A Tudor: blocks the human JMJD2A Tudor domain | O75164 | AlphaScreen JMJD2A-Tudor / H3K4me3 peptide binding | Potency, µM (highest dose often 114 µM), without a hit: at the top dose activity change, negative = inhibition, actives largely listed as inhibitors | 390,000 compounds, 4.4% hits | AID 504339; note: % is set by controls: 0 for no effect and ±100 for the full control effect; nearly all actives have a fitted effect of over 50% in size
# HP1b chromo inh: HP1-beta chromodomain-methylated histone interaction inhibition | AlphaScreen HP1-beta / biotin-H3K9me3 peptide binding | 390,000 compounds, 0.56% hits | Potency, µM (doses to about 114 µM), inactives show at the top dose activity change, negative = inhibition, usual class: inhibitors; note: nearly all actives have a fitted effect of over 70% in size
#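 Compound inhibition of the preformed complex between 50 nM HP1-beta and 50 nM biotinylated H3K9me3 peptide was read by AlphaScreen. Buffer was PBS pH 7.4 with 0.01% Tween-20. Incubations ran 30 min at room temperature, with 10 ug/mL donor/acceptor beads.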
# G9a block: G9a (human) methyltransferase inhibition | Q96KQ7 | G9a H3K9 monomethylation, AlphaScreen, 2 h | Potency, µM (doses to about 102 µM), for the others: at the highest dose activity, negative = inhibition, actives largely listed as inhibitors | 350,000 compounds, 8.8% hits | AID 504332; note: % is set by controls: 0 for no effect and ±100 for the full control effect; nearly all actives have a fitted effect of over 75% in size
#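 Step 1: enzyme (final 20 nM) with compound, 15 min RT. Step 2: substrate peptide 500 nM and SAM 20 uM, 2 h RT. Step 3: anti-H3K9me1 antibody and AlphaScreen beads, 10 min, then plate read.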
# BAZ2B inh: inhibitors of human BAZ2B bromodomain; 360,000 compounds, 4.4% hits; Q9UIF8; Potency, µM (top dose mostly 114 µM), inactives show top-dose activity change, negative = inhibition, hits mostly inhibitors; AlphaScreen BAZ2B-H3K14Ac peptide displacement; AID 504333; note: % is set by controls: 0 for no effect and ±100 for the full control effect; nearly all actives have a fitted effect of over 60% in size
#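 In this displacement format the biotinylated H3(5-23) peptide acetylated at Lys14 serves as ligand at 50 nM, with BAZ2B at 50 nM in PBS pH 7.4 containing 0.01% Tween-20. Donor and acceptor beads are 10 ug/mL final.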
# Sfp inh: Sfp phosphopantetheinyl transferase inhibition. Biochemical Sfp PPTase activity, qHTS. Potency, µM, for the others: largest response in the series, negative = inhibition, hits mostly inhibitors. 310,000 compounds, 3.5% hits;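 note: the enzyme is Sfp with the accession as filed and its product quenches rhodamine fluorescence; 0% = enzyme reaction without inhibitor and -100% = no enzyme wells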
#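 Fluorescence-quenching assay: 15 nM Sfp-PPTase preincubated 15 min at room temperature with compound, then 5 uM rhodamine-CoA and 12.5 uM BHQ-2-labelled YbbR peptide added. Fluorescence (ex 525/em 598 nm) read at start and after 30 min; difference gives rate.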
# * hit, by the source's call; ? = inconclusive; . = no result given; ! = a repeat was not active; [ ] = another dose, or the depositor's remark. Calls come from the whole dose curve; as a rule, active = well fitted curve in the direction sought with a large enough effect; inconclusive = small, poorly fitted or top-dose-only effect, or another doubt; inactive = no such curve, though single readings can be large; an effect the other way counts as inactive or inconclusive. Potency is the fitted concentration of half-maximal effect.
SMILES,JMJD2A Tudor,HP1b chromo inh,G9a block,BAZ2B inh,Sfp inh
CN(C)c1ccc(/C=N/N2CCN(Cc3ccccc3Cl)CC2)cc1,31.6µM*,?,?,50.1µM*,-5.2%
CN1CCN(c2ccc(NC(=O)c3ccc4ccccc4c3)cc2)CC1,-22.1%,9.4%[57 µM],8.0%,?,-15.0%
CCCC(c1nnnn1Cc1cccs1)N1CCN(C2CCCC2)CC1 (stereo not drawn),56.2µM*,?,?,?,-3.5%
O=C(COC(=O)c1ccc(S(=O)(=O)N2CCCC2)cc1)Nc1cccc(F)c1,-23.4%,31.2%,5.01µM*,13.9%,.
CC(=O)c1ccc(Nc2cc(C)nc3ncnn23)cc1,?,25.3%,-7.0%,-3.9%,10.6%
Cc1cccc(OCC(=O)Nc2nnc(-c3ccco3)s2)c1,-3.0%,34.8%,50.1µM*,-32.4%,-8.9%
CCOc1cc(S(=O)(=O)NCCc2c(C)[nH]c3ccc(C)cc23)ccc1Br,?,-3.2%,?,?,.
BrC(/C=N/N1CCN(Cc2ccccc2)CC1)=C/c1ccccc1,39.8µM*,-18.5%,?,?,-0.4%
CS(=O)(=O)Nc1cccc(-c2nc(-n3ccnc3)c3ccccc3n2)c1,.,.,-31.7%[0.501 µM],.,14.8%
COCC(C)NC(=O)NC(=O)c1ccc(Cl)cc1 (stereo not drawn),9.4%,29.9%,17.9%[59 µM],8.7%,10.4%
CSc1ccc(CN2CCN(C(=O)c3ccc([N+](=O)[O-])cc3)CC2)cc1,22.4µM*,?,.,50.1µM*,-18.9%
CC1COc2ccccc2N1C(=O)c1ccc(Cl)nc1 (stereo not drawn),-17.7%,19.3%,-29.5%,?,-5.4%
CCC1CN(S(=O)(=O)c2ccc3c(c2)NC(=O)CC(=O)N3)c2cc(Cl)ccc2O1 (stereo not drawn),-20.4%,54.4%,1.1%,-12.6%,8.1%
COc1ccnc(Nc2ccc(C)c(C)c2)c1C#N,-9.9%,30.9%,7.3%[59 µM],-3.1%,1.0%
O=S(=O)(Nc1ccc2c(c1)nc1n2CCN(Cc2ccccc2)C1)c1ccccc1,-33.1%,11.9%,?,20.2%,-10.7%
Cn1c(=O)n(C)c2cc(S(=O)(=O)Nc3ccccc3C(=O)O)ccc21,-18.2%,20.0%,8.2%,-31.1%,19.5%
O=C(COc1ccccc1)N/N=C/c1ccc([N+](=O)[O-])o1,-15.1%,39.0%,-26.3%[59 µM],-11.6%,13.6%
Cc1ccc(NCC(=O)N/N=C/c2ccncc2)cc1,-5.2%[57.1 µM],22.9%,3.8%,-37.2%,5.0%
O=C(Cn1ncc(Cl)c(Cl)c1=O)N1CCN(Cc2ccccc2)CC1,-3.8%,34.7%,56.2µM*,-13.7%,-15.3%
COc1ccc2nc(-c3ccccc3)[nH]c2c1,-8.8%,20.3%,60.0%[59 µM],5.1%,-5.6%
C/C(=C\C(=S)Nc1ccccc1)Nc1ccccc1,-33.1%,-2.1%,-10.0%[59 µM],?,-9.0%
O=C(OCCN1C(=O)c2ccccc2C1=O)c1ccco1,-15.0%,44.7%,3.3%[59 µM],3.1%,27.9%
CCOC(=O)C(NC(=O)CC(C)C)(Nc1sc(C)c(CC)c1C#N)C(F)(F)F (stereo not drawn),-23.2%,28.8%,9.9%[59 µM],5.4%,13.6%
Cc1ccc(Nc2nc(CSc3nnc(-c4ccccc4C)n3C)cs2)cc1,79.4µM*,-26.4%,31.6µM*,?,?
CCC1(C)Cc2c(sc3nn[nH]c(=O)c23)CO1 (stereo not drawn),-10.6%,-18.9%,39.8µM*,-2.5%,-26.0%
SMILES,JMJD2A Tudor,HP1b chromo inh,G9a block,BAZ2B inh,Sfp inh
O=C(c1cc([N+](=O)[O-])ccc1N1CCOCC1)N1CCN(c2ccc([N+](=O)[O-])cc2)CC1,-25.5%,8.2%,11.2µM*,-14.4%,.
CCOC(=O)N1CCC(NC(=O)C(NS(=O)(=O)c2cccc3nsnc23)c2ccccc2)CC1 (stereo not drawn),-1.7%,43.5%,?,7.4%,15.3%
COC(=O)C(NNc1ccc(F)cc1)(NC(=O)c1ccccc1)C(F)(F)F (stereo not drawn),-16.8%,24.3%,25.1µM*,-4.4%,6.6%
CCSC(C)CC1CC(=O)CC(=O)C1 (stereo not drawn),-15.6%,22.0%,56.2µM*,-4.6%,-6.0%
COc1ccccc1NC(=O)Cn1c(=O)n(CCc2ccccc2)c(=O)c2sc3ccccc3c21,-12.6%,4.1%,-30.5%[59 µM],-11.2%,.
CC(=O)c1ccc2cccc3c2c1N=CN3C,-12.7%,20.5%,44.7µM*,-22.3%,?
COc1ccc(Nc2ccnc3ccccc23)cc1,-11.5%,34.6%,-38.3%[59 µM],-8.3%,-11.8%
Cc1ccc(S(=O)(=O)Nc2nc(C)c(C)s2)cc1,-8.9%,44.2%,22.4µM*,-28.5%,-6.3%
CCN(CC)CCCCC1CCN(CC(=O)N2c3ccccc3C(=O)Nc3cccnc32)CC1,.,.,.,.,13.4%
CN(C)CCn1nnnc1SCC1=C(C(=O)O)N2C(=O)[C@@H](NC(=O)Cc3csc(N)n3)[C@H]2SC1,56.2µM*,29.1%,15.8µM*,50.1µM*,.
Cn1c(N/N=C/c2cccs2)cc(=O)n(C)c1=O,7.3%,35.3%,50.1µM*,-4.3%,-16.6%
COc1ccc(C(C[N+](=O)[O-])c2c(C)[nH]n(-c3ccccc3)c2=O)cc1 (stereo not drawn),89.1µM*,?,9.4%[2.33 µM],-22.6%,39.8µM*
COc1ccc(Nc2ccccc2N)cc1,44.7µM*,?,15.8µM*,35.5µM*,-29.6%
CC(C)(C)c1csc(NC(=O)CS(=O)(=O)c2ccccc2)n1,-4.1%,27.3%,4.5%,0.6%,11.4%
COc1ccccc1Nc1c2c(nc3ccc(N)cc13)CCCC2,39.8µM*,-25.1%,39.8µM*,35.5µM*,1.2%
CC(=O)Nc1ccc(NC(=S)NC(=O)/C=C/c2ccco2)cc1,?,6.5%,2.2%[0.501 µM],?,-27.9%
CCc1cccc2nc3c(c([Si](C)(C)C)c12)Cn1c-3cccc1=O,.,.,.,.,-20.4%
Cc1c(NC(=O)c2ccc(Cl)nc2)cccc1-c1nc2cccnc2s1,-3.4%,78.7%,20.5%,-15.7%,12.9%
O=C(CCCn1c(=O)[nH]c2ccsc2c1=O)N1CCN(c2ccc(Cl)cc2)CC1,-11.9%,3.8%,-4.6%[59 µM],-2.3%,.
Cc1ccc(CSc2nc3nc(C)cc(C)c3c(=O)[nH]2)cc1,-13.3%,40.4%,-37.8%,-16.0%,-7.2%
CCCc1c(C(=O)N/N=C/c2cccs2)nnn1-c1nonc1N,-20.3%,62.5%,-17.0%,-26.6%,17.4%
COc1ccc(N2C(=O)CS(=O)(=O)C23C(=O)N(Cc2cccc(F)c2)c2ccccc23)cc1OC (stereo not drawn),-17.5%,17.8%,-30.7%[59 µM],2.4%[57.1 µM],.
O=C(CSc1cccc2cccnc12)NCc1ccco1,-18.7%,27.4%,.,4.1%,79.4µM*
O=C1OC(Nc2nc3ccccc3s2)c2ccccc21 (stereo not drawn),3.2%,52.2%,50.1µM*,-11.9%,5.2%
O=c1ccc2cc(O)c(O)cc2o1,?,19.2%,?,-26.4%,56.2µM*!
